Data published in PubChem BioAssay.
The source made the active and inactive calls. How the calls were made is not given here. Peptide text beside a SMILES is read from it. * marks the point of attachment. Cbz = O=C(OCc1ccccc1)*

Experiment: chitosan synthesis blockers in C. neoformans – flow cytometry, Cibacron Brilliant Red staining (AID 1347148);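 further: compound exposure lasted three days at 37 degrees C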
Conditions: Cryptococcus neoformans chitosan, hits give low values; at 10 µM unless noted

Fold fluorescence, inactive:
CCCCC[C@H](O)CC(=O)CCc1ccc(O)c(OC)c1 5.62 [at 169.8 µM]
Nc1ncnc2c1nc(Br)n2C1O[C@H]2COP(=O)(O)O[C@@H]2[C@@H]1O (stereo partly specified) 3.88 [at 122.5 µM]
N#C/C(=C/c1ccc(O)c(O)c1)C(=O)OC/C=C/c1ccccc1 10.2 [at 155.6 µM]
CCCCC/C=C\C\C=C/C=C/C=C/[C@@H](SC[C@H](N)C(=O)O)[C@@H](O)CCCC(=O)O 3.87 [at 1 µM]
CC(=O)N[C@@H](CC(C)C)C(=O)N[C@@H](CC(C)C)C(=O)N[C@H](C=O)CCCN=C(N)N 4.98 [at 117.2 µM]
O=C[C@@H]1CCCN1C(=O)[C@@H]1CCCN1C(=O)OCc1ccccc1 (Cbz-Pro-Pro-aldehyde) 5.13 [at 151.3 µM]
CC(=O)OCOC(c1cc([N+](=O)[O-])ccc1Oc1ccc(Br)cc1)P(=O)(OCOC(C)=O)OCOC(C)=O (stereo unspecified) 3.77 [at 80.6 µM]
C[C@H]([C@H](C)N1CC(=O)NC(=O)C1)N1CC(=O)NC(=O)C1 4.39 [at 177.1 µM]
CCCCC/C=C\C/C=C\CCCCCCCC(=O)O[C@@H](CO)COC(=O)CCCCCCCCCCCCCCCCC 4.76
CC12C=CC(=O)C=C1CCC1C2=CCC2(C)C1CC[C@@H]2C(=O)CN1CCN(c2cc(N3CCCC3)nc(N3CCCC3)n2)CC1 (stereo partly specified) 7.93 [at 81.9 µM]
CCCCCCCCCCCCCCCCOC[C@H](CO)OC 4.63
